TSG101-PTAP inh – blocks PTAP/TSG101 interaction to inhibit HIV-1 budding | Q99816 | Fluorescence polarization, FITC-PTAP peptide / Tsg101 binding | Potency, µM (top dose mostly 115 µM), inactives show at the highest dose activity change, negative = inhibition, most hits filed as inhibitors | 340,000 tested, under 10 active | AID 493005; active means well fitted inhibition curve with a large enough effect in the main read-out, with a control signal flat, not every such curve was filed as active; inconclusive means small, poorly fitted or top-dose-only effect, or effect the other way, or a change in a side signal; inactive means no such curve, though single readings can be large or run the other way; further: potency means the concentration at half of the fitted maximal effect; % of control where 0% means no effect
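Tsg101 binding domain (10 uM final) was mixed with compound and a FITC-labeled PTAP peptide (50 nM final) in HEPES pH 7.5 buffer with NaCl, Tween 20, EDTA and TCEP; fluorescence polarization was read after 20 min at r.t.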
PLK1 PBD block – blocks phosphopeptide binding to human PLK1 polo-box domain. 360,000 compounds, 2.8% hits. Plk1 PBD binding of FITC phosphopeptide, fluorescence polarization. P53350. Potency, µM, inactives show max response, negative = inhibition, usual class: inhibitors; further: potency means the concentration at half of the fitted maximal effect; series mostly up to about 57 µM; on the % scale 0 is the no-effect control and ±100 the full control effect; nearly all actives have a fitted effect of over 65% in size
TSHR antagonist – antagonists of human thyroid stimulating hormone receptor | 330,000 compounds, 0.2% hits | TSHR-expressing cells, TSH-stimulated cAMP HTRF, 2 h; stronger effect = lower value | activity change, negative = inhibition, % at 11.5 µM;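 active means activity change below a set negative limit, meaning inhibition stronger than a set level, cut at about -70% in these data; inconclusive means activity change between two set negative limits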; further: on the % scale 0 is the no-effect control and ±100 the full control effect
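Cell-based HTRF cAMP assay; TSHR cells + compound, TSH EC80 (4nM final), 2 h, 37 deg C. Lysis with anti-cAMP cryptate and cAMP-d2, 30 min RT, read 665/620 nm.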
uPA generation – cell surface uPA generation inhibition. 330,000 compounds, 0.31% hits. cell surface uPA generation assay, qHTS. Potency, µM (doses to about 38.3 µM), for the others: at the top dose activity change, negative = inhibition, hits mostly inhibitors; active means well fitted inhibition curve with a large enough effect; inconclusive means small, poorly fitted or top-dose-only effect; inactive means no such curve, though single readings can be large or run the other way; tested in mouse RAW 264.7 cells; further: potency means the concentration at half of the fitted maximal effect; on the % scale 0 is the no-effect control and ±100 the full control effect; nearly all actives have a fitted effect of over 55% in size
VDR inh – inhibitors of human vitamin D receptor; P11473; VDR-SRC2-3 peptide fluorescence polarization, 2 h; Potency, µM, inactives show max response, negative = inhibition, most hits filed as inhibitors; 400,000 compounds, 0.93% hits; AID 504847; further: potency means the concentration at half of the fitted maximal effect; on the % scale 0 is the no-effect control and ±100 the full control effect
Target sequence (P11473 whole entry, looked up): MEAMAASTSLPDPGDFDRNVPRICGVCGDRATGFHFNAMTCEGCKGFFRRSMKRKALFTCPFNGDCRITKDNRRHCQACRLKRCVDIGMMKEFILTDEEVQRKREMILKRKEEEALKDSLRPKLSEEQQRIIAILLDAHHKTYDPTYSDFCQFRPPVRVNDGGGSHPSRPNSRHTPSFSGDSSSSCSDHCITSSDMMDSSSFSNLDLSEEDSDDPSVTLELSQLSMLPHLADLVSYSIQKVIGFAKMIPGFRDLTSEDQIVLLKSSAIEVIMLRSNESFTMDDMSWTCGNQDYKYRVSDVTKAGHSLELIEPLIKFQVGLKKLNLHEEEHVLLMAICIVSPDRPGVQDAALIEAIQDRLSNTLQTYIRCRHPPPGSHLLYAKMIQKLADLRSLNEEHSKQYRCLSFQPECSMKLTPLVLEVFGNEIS
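Fluorescence polarization assay measuring small-molecule disruption of VDR binding to the coregulator peptide SRC2-3. Compounds were pin-transferred (23 nl) into the reagent mix and incubated 2 h at room temperature before reading.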
Starred values were filed as active, the others as inactive; ? = inconclusive; · = no result shown; ! = not active in a repeat. Shown are actives, neighbours in structure and some others; about 3.1% of the full set was active somewhere. Unless noted, the call rests on the fitted dose curve; in most records, active means well fitted curve in the direction sought with a large enough effect; inconclusive means small, poorly fitted or top-dose-only effect, or another doubt; inactive means no such curve, though single readings can be large; an effect the other way counts as inactive or inconclusive.

SMILES	TSG101-PTAP inh	PLK1 PBD block	TSHR antagonist	uPA generation	VDR inh
Cc1ccc(Sc2cc(NCCCO)c([N+](=O)[O-])c3nonc23)cc1	-5%	24µM*	10	-2%	?
O=C(CSc1ccc2nnc(-c3cccnc3)n2n1)NCc1ccc2c(c1)OCO2	-1%	-23%	-3	-2%	11%
CCn1nc(C(=O)OCC(=O)NCC(C)C)c2ccccc2c1=O	-1%	-4%	-5	-7%	6%
COc1cc(NC(=O)CN2C(=O)C(c3ccc(C)cc3)=NC23CCCCCC3)cc(OC)c1	·	·	·	·	18%
O=c1cc(CO)oc(C(Nc2ccccn2)c2ccsc2)c1O (stereo not drawn)	·	·	15	·	·
O=C(NC1CCCC1)c1ccc2c(=O)n(Cc3ccccc3)c(SCc3cccc([N+](=O)[O-])c3)nc2c1	·	·	·	·	14%
O=c1oc2c3c(ccc2c2ccccc12)OCN(Cc1ccccc1Cl)C3	·	·	·	·	-1%
Cc1nc(C(F)(F)F)ccc1C(=O)N1CCC1(C)C(=O)NS(=O)(=O)c1cccc(F)c1 (stereo not drawn)	·	1%	·	·	·
CCC(=O)N1CCc2cc(CNS(=O)(=O)c3ccc(NC(=O)CC(C)C)cc3)ccc21	·	·	·	·	11%
O=C(CSc1cccc2cccnc12)N/N=C/c1ccc(O)cc1	-9%	-20%	-78*	1%	-8%
Cc1cc(NC(=O)CCC(=O)N(CC(=O)NC2CCCC2)c2ccc(C)c(F)c2)no1	-5%	-13%	-7	-3%	2%
O=C(O)COc1ccc(/C=C/c2nc3ccc([N+](=O)[O-])cc3s2)cc1	0%	24µM*	-15	-3%	32µM*
CCC(C(=O)NC1C(=O)N2C(C(=O)O)=C(CSc3nnc(C)s3)CSC12)c1ccccc1 (stereo not drawn)	-3%	24µM*	-7	-4%	?
COc1cc(CN2CCNC(=O)C2CC(=O)N(C)Cc2cccnc2)cc(OC)c1 (stereo not drawn)	-2%	15µM*	8	-7%	-24%
Cc1cc(C)c2c(=O)n(CC(=O)NCCCN3CCOCC3)sc2n1	-5%	1.5µM*	0	-4%	?
COc1cc(C)c(NC(=O)C(=S)NCCc2ccccc2)cc1C	3%	12µM*	-15	-3%	?
Cc1cc(C)c(NC(=O)OCCN2CCOCC2)c(C)c1	-8%	2.7µM*	1	-1%	-20%
O=C(CCn1cnc2ccccc21)N/N=C/c1ccc(O)cc1	-2%	-5%	7	-2%	1%
CN(C(=O)c1ccccc1)C(=O)c1ccccc1	·	1%	·	·	·
CCN1CCN(C(=S)c2ccc(OCC(=O)NCc3ccccc3)cc2)CC1	-9%	11µM*	-6	2%	?
C[C@H](CO)N1C[C@H](C)[C@@H](CN(C)S(=O)(=O)c2cccc(C#N)c2)OCc2cn(nn2)CCCC1=O	·	-5%	·	·	·
O=C(Nc1cccn(Cc2c(Cl)cccc2Cl)c1=O)C1CC1	0%	27µM*	-7	3%	-1%
O=C(CC1C(=O)NCCN1CCCc1ccccc1)NCCc1ccccc1Cl (stereo not drawn)	0%	-13%	17	-11%	6%
CCCN1C(=O)SC(CC(=O)Nc2ccc(C)cc2)C1=O (stereo not drawn)	-1%	-14%	-1	0%	9%
FC(F)(Cl)c1nnc2ccc(Sc3ccccn3)nn12	-1%	21µM*	5	-2%	-10%
SMILES	TSG101-PTAP inh	PLK1 PBD block	TSHR antagonist	uPA generation	VDR inh
Cc1c(-c2ccccc2)c(=O)oc2c(CN3CCOCC3)c(O)ccc12	·	·	·	·	2%
C=CCc1cc(/C=C/c2nc(O)c([N+](=O)[O-])c(=O)[nH]2)cc(OC)c1O	-3%	-21%	-6	-2%	79µM*
CCNc1ccc(Br)cc(C(=O)/C=C/c2ccc(Cl)cc2Cl)c1=O	-5%	?	-23	-10%	79µM*
CC(C)N(C(=O)COC(=O)c1cncc(Br)c1)C(C)C	0%	21µM*	9	6%	?
CC(=O)c1cccc2c(O)c(C3=Nc4ccccc4C3=O)[nH]c12	-6%	?	1	-5%	56µM*
CCN1/C(=C\c2ccc3cc(C)ccc3[n+]2CC)Sc2cc(C)c(C)cc21	13%	0%	-15	?	-1%
CC1CCC(C(C)C)C(OC(=O)C[n+]2cccc(C(N)=O)c2)C1 (stereo not drawn)	0%	2.4µM*	1	5%	?
CN1CCN(NS(=O)(=O)c2ccc(Cl)s2)CC1	-1%	8.4µM*	12	4%	?
COc1cc(NCCCC(C)N)c2ncccc2c1 (stereo not drawn)	-1%	-19%	24	-21%	45µM*!
O=c1[nH]c2ccc(NCc3ccc(-c4cccc(Cl)c4)o3)cc2[nH]1	·	·	·	·	-6%
Cc1nc(N2CCN(S(=O)(=O)c3ccccc3C#N)CC2)c2c(-c3ccccc3)csc2n1	-4%	-6%	-79*	-27%	-23%
COc1c(OC2OC(C(=O)O)C(O)C(O)C2O)cc(O)c2c(=O)cc(-c3ccccc3)oc12 (stereo not drawn)	·	-14%	17	-10%	-5%
CC(C)[C@@H]1Cc2[nH][nH]c(=O)c2[C@H](c2ccc(F)cc2)O1	·	24µM*	·	·	·
CCCCn1c(SCC(=O)Nc2ccc3c(c2)CCC3)nc2ccccc2c1=O	-1%	30µM*	18	12%	-2%
Cc1nc(Nc2ccc(Cl)cc2Cl)sc1C(=O)Nc1ccccc1	-5%	-4%	-5	0%	-17%
CCc1cccc(C)c1NC(=O)CCS(=O)(=O)c1cc(Br)cc2c1N(C(=O)C1CC1)CC2	·	·	·	·	-21%
COc1ccc(CNC(=O)c2ccc(CS(=O)Cc3ccccc3Cl)o2)cc1 (stereo not drawn)	·	·	·	·	13%
S=c1[nH]nc(-c2ccccn2)n1/N=C/c1cccc2ccccc12	-2%	27µM*	-6	-6%	-5%
COc1cccc(C2C(C(C)=O)=C(O)C(=O)N2Cc2ccco2)c1 (stereo not drawn)	-7%	24µM*	-7	5%	3%
COc1cccc(OCc2nc3ccccc3n2CCOc2ccccc2)c1	·	·	·	·	-12%
Cc1ccccc1NC(=O)CN1C(=O)CSc2ccc(S(=O)(=O)N3CCCC3)cc21	-10%	-15%	4	-3%	0%
COc1ccc(OC)c2sc(N3CCN(C(=O)CCS(=O)(=O)c4ccc(F)cc4)CC3)nc12	·	·	·	·	2%
CN(C)c1ccc(C=c2c3ccccc3n3c2cc(-c2ccc(Cl)cc2)[n+]3C)cc1	2%	30µM*	·	-11%	-14%
O=C(O)/C=C/C(=O)Nc1ccc(Cl)c(C(=O)O)c1	0%	6%	-6	-1%	10%
Cc1oc2cc(O)ccc2c(=O)c1Oc1ccccc1	-5%	3µM*	-7	4%	-10%
O=S(=O)(c1ccc(Cl)cc1)c1nnn2c1nc(NCc1ccc3c(c1)OCO3)c1sccc12	·	·	·	·	5%
CCCCc1cn([C@@H](CCCCN)C(=O)N2CCNCC2)nn1	-21%	21µM*	-3	12%	-22%
Cc1c(/C=C/C(=O)c2cccs2)cnn1C	-1%	3.4µM*	-4	-6%	?

From PubChem
